{"source": "PubChem BioAssay (NCATS)", "note": "Records with an inconclusive call do not appear. Values without a mark were called inactive. Activity calls are given as the source filed them. Calls follow the shape of the dose curve; as a rule, active = well fitted curve in the direction sought with a large enough effect; inconclusive = small, poorly fitted or top-dose-only effect, or effect the other way, or another doubt; inactive = no such curve, though single readings can be large or run the other way. Numbered stars: 1 amine (or outer) side, 2 acyl side, 3 side chain; on linkers, the order of the positions; unused ones are H or OH. Square brackets hold non-standard residues; d marks the D form. Peptide text beside a SMILES is read from it. * marks the point of attachment. X1 = CCCCCCCCCC(=O)[C@H](C(=O)[*:2])[C@@H]1CNC(=O)[C@@H](N[*:1])CS1; Octanoyl = CCCCCCCC(=O)*"}
{"experiment": "HPAF-II 24hr Apoptosis Induction qHTS against the NCATS CANVASS Library (AID 1347356); also: 0% is about no effect", "settings": "HPAF-II caspase-3/7 Caspase-Glo luminescence; series mostly up to 46.1 µM", "from_the_text": "Natural products and their derivatives continue to be wellsprings of nascent therapeutic potential. However, many laboratories have limited resources for biological evaluation, leaving their previously isolated or synthesized compounds largely or completely untested. To address this issue, the Canvass library of natural products was assembled (https://tripod.nih.gov/canvass), in collaboration with academic and industry researchers, for quantitative high-throughput screening (qHTS) across a diverse set of cell-based and biochemical assays. The pure (>85% purity by liquid chromatography/mass spectrometry [LC/MS]) Canvass library of 346 natural products were submitted by 45 academic laboratories and companies around the world. We collected pure natural products to circumvent deconvolution and structure elucidation due to time and resource limitations. The library was formatted into 1536-well plates and evaluated in 50 qHTS (in an 11-pnt concentration series) bioassays with broad scope of disease-relevant mechanisms. The resulting data set from 50 different assays was then systematically analyzed to identify overall trends and specific natural products with interesting biological activities. Reported herein are the results of each individual qHTS and their corresponding assay protocol. The Caspase-Glo (R) (Promega) is a homogeneous, luminescent assay that measures caspase activity. The detection substrate contains tetrapeptide sequence DEVD in an \"add-mix-measure\" format. The reagent generates a luminescent signal produced by a thermostable luciferase. The luminescence is proportional to the amount of caspase activity in the assay reaction. National Center for Advancing Translational Sciences (NCATS), Rockville, MD National Institute of Health (NIH), Bethesda, Maryland\nCancer Cell Apoptosis Assay 1. In a 1536 well, white solid bottom tissue culture plates (Corning 7494), HPAF-II cancer cells in DMEM + 10% FBS + 1% P/S media were dispensed in each well at a final concentration of 500 cells / well (5uL volume) using the Multidrop Combi (Thermo Fisher Scientific) dispenser. 2. Compounds were pin transferred (~23nL volume) via Wako Pin-tool (Wako Automation, Richmond VA) equipped with a 1536 pin head. The assay plates were treated with compounds in a concentration series with a final concentration range of 0.17 nM to 103 uM. 3. Doxorubicin was used as a control in a 16pnt titration (1mM; 1:2 dilution; 16-points; n = 2; column 3, rows 1 - 32) and was pin transferred via Wako Pin-tool equipped with a 1536 pin head. The final concentration range of doxorubicin is 0.1nM - 4uM. 4. The assay plates were incubated for 24 hours at 37 degrees C/5% CO2/95% Rh. 5. 3uL Caspase-Glo 3/7 (R) (Promega) detection reagent was then added to the assay plates (columns 2 - 48, rows 1 - 32) and incubated at room temperature, covered from light, for 15 min. 6. Luminescence signal was acquired via the ViewLux plate reader (PerkinElmer) using a clear filter, 20 second exposure and 2x binning settings."}
{"smiles": "COc1ccc([C@@H]2c3cc(OC)c(OC)cc3C(=O)C(C)C2C)cc1OC", "note": "(stereo not given in full)", "outcome": "inactive"}
{"smiles": "COc1cc(/C=C2/C(=O)N(c3ccc(O)cc3C(=O)O)[C@H](c3ccc(O)c(OC)c3)C2C(=O)Nc2ccc(O)cc2C(=O)O)ccc1O", "note": "(stereo not given in full)", "outcome": "inactive"}
{"smiles": "COc1cc(O)c2c3c(c(O)cc(C)c13)C(=O)OC2", "outcome": "inactive"}
{"smiles": "O=C1CC(c2cc(O)cc(O)c2)Oc2cc(O)ccc21", "note": "(stereo not given)", "outcome": "inactive"}
{"smiles": "COc1ccc2oc3c(OC)c(OC)c(OC)c(OC)c3c(=O)c2c1", "caspase activation": "1.51% [at 9.19 µM]"}
{"smiles": "C=C(C)[C@@H]1CC[C@]2(C)CC[C@]3(C)[C@H](CC[C@@H]4[C@@]5(C)CC[C@H](O)C(C)(C)[C@@H]5CC[C@]43C)[C@@H]12", "outcome": "inactive"}
{"smiles": "CC1C(=O)C23CCC1C[C@]21O[C@@H]2C(C)(C)C=CC(=O)[C@@]23COC1=O", "note": "(stereo not given in full)", "outcome": "inactive"}
{"smiles": "C[C@@H]1C[C@H]2C[C@]3(CCCCN3C)[C@@H]3C[C@H]2[C@H](C1)N(C)C3", "outcome": "inactive"}
{"smiles": "C[C@@H]1O[C@@H](Oc2c(-c3ccc(O)cc3)oc3cc(O)cc(O)c3c2=O)[C@H](O)[C@H](O)[C@H]1O", "outcome": "inactive"}
{"smiles": "CC1(C)C=Cc2c(ccc3c2OC[C@@H](c2ccc(O)cc2O)C3)O1", "outcome": "inactive"}
{"smiles": "CCCCCC[C@H](CCCCC[C@@H](O)C(N)=O)OC(=O)[C@@H]1CC=CN1C(=O)c1ccccc1O", "outcome": "inactive"}
{"smiles": "C/C1=C/[C@@H](C)[C@H](O)C/C=C/CC/C=C/C(=O)O[C@@H]1[C@H](C)C(=O)/C=C/CC1CC(=O)NC(=O)C1", "outcome": "inactive"}
{"smiles": "C=C1C[C@@]23C=CC(=O)[C@@](C)(CCCC(C)C(=O)O)[C@@H]2C[C@@H]1CC3", "note": "(stereo not given in full)", "outcome": "inactive"}
{"smiles": "C=C1C(=O)O[C@H]2C[C@H](C)[C@@H]3CC(=O)C(C)=C3[C@H](O)[C@H]12", "outcome": "inactive"}
{"smiles": "CCCCCCCC(=O)N[C@@H](CC(C)C)C(=O)N[C@H](C=O)CCC(=O)O", "note": "(Octanoyl-Leu-Glu-aldehyde)", "outcome": "inactive"}
{"smiles": "C=C1C(=O)C[C@H]2C[C@@H]1[C@]2(C)CCC=C(C)C", "outcome": "inactive"}
{"smiles": "CC(=O)[C@@H]1[C@@H](O)C[C@H]2[C@]3(C)CC[C@H]4C(C)(C)CCC[C@]4(CO)[C@H]3C[C@H]3OC(=O)[C@@H]1[C@@]32C", "outcome": "inactive"}
{"smiles": "C[C@@H](O)[C@H]1OC(=O)C=C2[C@]3(C)[C@H]4[C@H](OC(=O)[C@@]4(C)[C@@H](O)[C@H]4O[C@H]43)[C@H]3O[C@@]231", "outcome": "inactive"}
{"smiles": "O=C1c2c(O)cc(O)cc2O[C@@H](c2ccc(O)cc2)[C@@H]1c1c(O)cc(O)c2c(=O)cc(-c3ccc(O)c(O)c3)oc12", "outcome": "inactive"}
{"smiles": "COc1ccc([C@@H]2c3cc(OC)c(OC)cc3C(=O)[C@H](C)C2C)cc1OC", "note": "(stereo not given in full)", "caspase activation": "1.81% [at 9.19 µM]"}
{"smiles": "O=C(O)CC1OC(=O)c2c(O)cccc21", "note": "(stereo not given)", "outcome": "inactive"}
{"smiles": "CC[C@@H]1C[C@@]2(CC)OC(=O)[C@@]3(CC)OC(=O)[C@@H]1[C@@H]23", "outcome": "inactive"}
{"smiles": "O=Cc1ccc2n1C[C@@]1(C[C@H](O)[C@@H](CO)O1)OC2", "outcome": "inactive"}
{"smiles": "C/C=C1/CC[C@@H]2c3[nH]c4ccccc4c3CCN2C1", "outcome": "inactive"}
{"smiles": "COc1c(O)cc2oc(-c3ccccc3)cc(=O)c2c1O", "outcome": "inactive"}
{"smiles": "C[C@@H](CCC[C@]1(C)C(=O)C=C[C@]23C[C@H]4C[C@H](O[C@@]4(C)C2)C31)C(=O)N[C@@H](CO)C(=O)O", "note": "(stereo not given in full)", "outcome": "inactive"}
{"smiles": "CC(=O)O[C@H]1CC[C@@]2(C)C(CC[C@]3(C)C2CC=C2C4CC(C)(C)CC[C@]4(C)CC[C@]23C)C1(C)C", "note": "(stereo not given in full)", "outcome": "inactive"}
{"smiles": "CCCCCCC[C@@H](C/C=C/CCC(=O)NCCc1c[nH]c2ccccc12)OC", "outcome": "inactive"}
{"smiles": "C=C1[C@H]2CC[C@@]3(C=CC(=O)[C@@](C)(CCC(=O)Nc4c(O)ccc(C(=O)O)c4O)C3C2)[C@H]1O", "note": "(stereo not given in full)", "outcome": "inactive"}
{"smiles": "C=C(C)CC[C@H](Cc1c(O)cc(O)c2c1O[C@H](c1ccc(O)cc1O)CC2=O)C(=C)C", "outcome": "inactive"}
{"smiles": "O=C(O)Cc1c[nH]c2ccccc12", "outcome": "inactive"}
{"smiles": "CCC[C@@H](C)/C=C(\\C)[C@H](O)[C@H](C)/C=C/CC[C@@H](O)[C@H](C)[C@H](O)[C@H](C)[C@H](O)[C@H](C)[C@H]1O[C@H]([C@H](C)C(=O)O)CC[C@@H]1C", "outcome": "inactive"}
{"smiles": "CNc1ccc(Cl)cc1C(=O)OC[C@]1(C)[C@H]2CC[C@]3(C)[C@@H](C[C@@H](OC)[C@H](C)[C@H]3C3=C(O)C(=O)OC3O)[C@]2(C)CC[C@H]1O", "note": "(stereo not given in full)", "outcome": "inactive"}
{"smiles": "O=Cc1ccc2n1C[C@@]1(C[C@H](O)[C@H](O)CO1)OC2", "outcome": "inactive"}
{"smiles": "O=c1cc(-c2ccc(O)c(O[C@@H]3O[C@H](CO)[C@@H](O)[C@H](O)[C@H]3O)c2)oc2cc(O[C@@H]3O[C@H](CO)[C@@H](O)[C@H](O)[C@H]3O)cc(O)c12", "outcome": "inactive"}
{"smiles": "Cc1cc(O)cc2oc(C[C@H](C)O)cc(=O)c12", "outcome": "inactive"}
{"smiles": "C[C@]12CC[C@]3(C1)[C@H](CC2=O)CC(OC(=O)c1ccccc1)[C@H]1[C@@](CO)(C(=O)O)CCC[C@@]13C", "note": "(stereo not given in full)", "outcome": "inactive"}
{"smiles": "C[C@@]12C[C@@H](C[C@H]3C(=O)O[C@@H](c4ccoc4)[C@H](OC(=O)c4ccccc4)[C@@H]31)OC2=O", "outcome": "inactive"}
{"smiles": "CCCCCCCCCC(=O)[C@@H]1C(=O)N[C@@H](CC(C)C)C(=O)N[C@H](C)C(=O)N2CCC[C@H]2C(=O)N[C@@H](C(C)C)C(=O)N[C@H]2CS[C@H]1CNC2=O", "note": "(cyclo(L[dA]PV[X1]))", "outcome": "inactive"}
{"smiles": "C[C@@]12CCC[C@@](C)(C(=O)O)[C@H]1CC[C@]13C[C@H]4C[C@H](O[C@@]4(C)C1)[C@H]32", "outcome": "inactive"}
